Among all 69,000 compounds or so, about 8,600 (12%) showed an effect of 50% or more. For the sample, strong results were picked, then their nearest neighbours and some compounds at random.

The test system of this experiment is Plasmodium berghei. Briefly: Screen against P. berghei liver stage (PbLuc), transformed with Luciferase, at 10uM. The following applies: tested at 10 uM. The experiment is classed as functional, HepG2.
With `Cc1noc(C)c1CN1CC[C@@H](OCC2CC2)[C@@H](Cc2ccccc2)C1`, the INHIBITION amounted to 73.4%.
Then `CCc1oc(C(=O)NCCSc2ncn[nH]2)cc1CN1CCCC1`, with 37.9%.
For the molecule `C1CN(c2nc3c(c(NC4CC4)n2)CN(CC2CCOC2)CC3)CCO1` (centres undefined), the INHIBITION amounted to -39.4%.
For the molecule `O=C1COC2(CCN(Cc3ccoc3)CC2)CN1c1ccccc1`, the INHIBITION is recorded as -23.4%.
With `Cc1oncc1C(=O)NCc1cc(=O)n2c(n1)CN(CC1CC1)CCC2` the figure was 36.4%; with `CC(C)Sc1ccc(C(C)NC(=O)CNS(C)(=O)=O)cc1` (centres undefined), 38%.
Then `CCOC(C)C(=O)NCCNS(C)(=O)=O` (centres undefined), with 19.3%.
With `Cc1cccc(NC2CCN(C(=O)Nc3cc(F)ccc3F)CC2)n1` the figure was -7.35%.
As for `CC(=O)NCCC(=O)NCC1(c2c(F)cccc2F)CCCC1`, the INHIBITION is recorded as 24.2%.
`CC(NC(=O)COc1ccccc1Cl)c1nnc2n1CCC2` (centres undefined): the INHIBITION is reported as -40.7%.
With `CCOc1ccccc1N1CCN(C(=O)NCc2cc[nH]n2)CC1` the figure was 49.8%.
Then `COCC(=O)N1CCC2(CCC2NS(=O)(=O)c2ccccc2)CC1` (centres undefined), with 64.5%.
Then `CC(C)[C@H]1CN(C2Cc3ccccc3C2)C[C@@H]1NS(C)(=O)=O`, with 55%; and `Cc1ccc(N2CCO[C@H]3CN(Cc4cnn(C)c4)C[C@H]32)nn1`, with 25.6%.
With `CCC1(CO)CCCN(C(=O)c2cc(COc3cccc(F)c3)[nH]n2)C1` (centres undefined), the INHIBITION is given as 20.9%.
Consider `Cc1nc(CN(C)C2CCN(Cc3nc4ccccc4n3C)C2)no1` (centres undefined), for which the INHIBITION was 48.2%.
Then `CC(C)(CO)Nc1c(NCc2ccccc2)c(=O)c1=O`, with 17.7%; and `O=C1C(NS(=O)(=O)c2ccc(F)cc2F)CCN1Cc1ccccc1` (centres undefined), with 2.97%; and `CCN1C(=O)CCC12CCCN(Cc1ccc(F)cc1)CC2` (centres undefined), with -24.5%.
`CCSCc1cccc(NC(=O)N(C)Cc2ncnn2C)c1`: the INHIBITION worked out at 59.7%.
Then `CC(C)N(C)Cc1cnc2n1CCN(C(=O)NC1CCCC1)C2`, with 34.1%; and `COCCNC(=O)CCn1ncc2c(Cl)cccc21`, with 55.7%; and `O=C([C@H]1CN(Cc2ccccc2F)C[C@H]2OCC[C@@H]12)N1CCCO1`, with 61.9%.
Then `COc1cc(CNCc2ccc(-n3nc(C)cc3C)nc2)cc(OC)c1`, with -10.193%.
Then `CC(C)n1cnnc1CNC(=O)c1cnn(-c2ccccc2)c1`, with -20.3%; and `COCCNC(=O)C[C@@H]1COC[C@H]2CN(C(=O)COC)C[C@@H]12`, with 13.1%; and `COC(=O)c1cc2c(OC)c(C)c(OC)cc2[nH]1`, with -1.45%.
Take `CCC(CC)CN1CCC2(CCCN(c3ncccn3)C2)C1` (centres undefined): the INHIBITION came out at 62.5%.
Regarding `O=C(CC1[C@H]2CN(C(=O)c3cccnc3)C[C@@H]12)Nc1cccnc1` (some centres undefined), the INHIBITION was 34.6%.
In the case of `CCCC(=O)N1C[C@@H]2CCN(c3cnccn3)C[C@@H]2C1`, the INHIBITION was -30.7%.
With `Cc1noc(C)c1CN1CC[C@H]2C[C@H](c3nccs3)O[C@@H]2C1`, the INHIBITION was found to be 40.4%.
Then `O=C(c1ccc(Br)s1)N1CCN(Cc2ccc(OC(F)(F)F)cc2)CC1`, with 79%.
In the case of `C1CCC(CO[C@@H]2CC[C@H]3[C@H]2OCCN3CC2CCOCC2)C1`, the INHIBITION was found to be 65.6%.
With `O=C(C1CCOCC1)N1C[C@@H]2OCCN(CCN3CCCC3)[C@@H]2C1` the figure was 46.7%; with `OC1CCN(Cc2cc3c(cc2Br)OCCO3)CC1`, 28.3%.
With `COCC1CN(C(=O)Cc2cccs2)Cc2nnn(C)c21` (centres undefined), the INHIBITION worked out at 26.3%.
Then `CCN(CC1CCCO1)C(=O)Nc1cc(C)ccc1S(C)(=O)=O` (centres undefined), with -12.2%; and `CN1CCN(C(=O)N2C[C@@H]3CC[C@H]2CN(Cc2ccccc2)C3)CC1`, with 30.9%.
Then `Cc1csc2ncnc(N3CCC(Cn4cc(C(C)(C)O)nn4)CC3)c12`, with 84.2%; and `CC(CS(C)(=O)=O)NC(=O)N1CC2(CCCC2)c2ccccc21` (centres undefined), with -16.1%; and `CCN1CCCN(S(=O)(=O)c2cc3ccccc3o2)CC1`, with 46.6%.
As for `COc1ccc(-n2cc3[nH]c(=O)n(C(C)C)n3c2=O)cc1`, the INHIBITION is on record as -12.5%.
As for `CCc1ccc(CNC(=O)Nc2cc(C)on2)s1`, the INHIBITION is recorded as 39.7%.
For the molecule `O=C(c1cc(F)ccc1O)N1CCN(C2CCSC2)CC1` (centres undefined), the INHIBITION was determined as -75.7%.
Then `Cc1cc(C)nc(C2CCN(C(=O)c3cnco3)C2)n1` (centres undefined), with -8.12%; and `Cc1csc(C(=O)N2CCC(O)(CN3CCc4ccccc4C3)C2)c1` (centres undefined), with 76.8%.
Then `Cc1cc(=O)n(CC(=O)NCC2CCCO2)c(-c2ccc(F)cc2)n1` (centres undefined), with 50.1%; and `CC1CCN(C(=O)Cn2nc(Br)nc2Br)CC1`, with -12.7%; and `CCOCc1ccc(NC(=O)N2CCOC3(CCC3)C2)cc1`, with -1.32%.
With `COc1ccc(C[C@H]2CN(C(=O)c3ccncc3)CC[C@@H]2OC)cc1` the figure was 34.1%.
In the case of `COc1cccc(-c2cnc(C3CCNCC3)cn2)c1`, the INHIBITION worked out at -28.6%.
With `CC(NC(=O)N(C)CCCOc1ccc(F)cc1)c1nncn1C` (centres undefined) the figure was -20%; with `O=C(CCNC(=O)c1ccoc1)Nc1c(F)cccc1F`, -16.7%.
With `CCC1=N[C@@]2(CC[C@@H]3CN(C(=O)Nc4ccccc4)C[C@@H]32)C(=O)N1CC` the figure was 8.67%; with `O=C(CCc1ccccn1)N1CCCC1`, -8.11%.
As for `c1cc(CN2C[C@@H]3OCCN(CC4CC4)[C@@H]3C2)n[nH]1`, the INHIBITION amounted to 59.3%.
Then `CN(C)Cc1ccnc(C2CCCN2Cc2ccc(F)cn2)n1` (centres undefined), with 63.4%; and `CN(c1ccc(C(=O)NCCCN2CCCCC2)c(Cl)c1)S(C)(=O)=O`, with 70.4%; and `Cc1nn(C)c2cnn(Cc3ccc(C(=O)NCC4CCCO4)o3)c12` (centres undefined), with 17.6%.
Then `O=C(Cc1cccc(O)c1)NCCNc1nccc(C(F)(F)F)n1`, with 0.71%; and `CC(C)[C@@H](C)NC1CCN(c2ccc(-n3ccnc3)cc2)CC1`, with 16.6%; and `Cc1cnn(CC2CCCN2C(=O)CCc2ccco2)c1` (centres undefined), with 45.9%.
As to `CCn1cnnc1CNC(=O)c1cc(F)ccc1OC`, the INHIBITION is given as 29.7%.
Then `CC1CN(C)CCN1CC(=O)NCCOc1ccc2c(c1)OCO2` (centres undefined), with 18.7%; and `CCN(Cc1cn(C)nc1-c1ccc2c(c1)OCCO2)CC1CCCO1` (centres undefined), with 28.5%; and `Cc1cc(C(=O)NC2CCc3c(ccc(=O)n3CC(C)C)C2)no1` (centres undefined), with 2.7%.
With `Cc1cccc(C(=O)N2CCO[C@H]3[C@H](OCCN(C)C)CC[C@@H]32)n1`, the INHIBITION worked out at 54%.
Then `Nc1nc(N2CCCC(COc3ccc(F)cc3)C2)c2nc[nH]c2n1` (centres undefined), with 33.7%.
For the molecule `Cn1nc(N2CCCC(C(=O)Nc3nccs3)C2)ccc1=O` (centres undefined), the INHIBITION is listed as 21.5%.
With `Cc1ccc(CN2CCC3(CC(=O)N(c4ccc5c(c4)OCO5)C3)C2)o1` (centres undefined) the figure was 69.5%.
As to `Cc1occc1C(=O)N1CCC2(CC1)NC(=O)CC2c1cnn(C)c1` (centres undefined), the INHIBITION was 42.1%.
With `COc1nc2c(cc1C(=O)NCCc1nc3c(s1)CCC3)CCC2` the figure was -6.04%.
For the molecule `CN1CCN(Cc2cnc3n2CCN(C(=O)c2ccnnc2)C3)CC1`, the INHIBITION amounted to 32.2%.
Then `O=C(C1CCOC1)N1CCc2ncnc(C3CC3)c2CC1` (centres undefined), with -13.4%.
With `Cc1ncccc1Oc1ncnc(N2CCC3(CCCO3)CC2)c1C` the figure was -5.12%; with `O=C(O)C1(n2ccc(-c3ccco3)n2)CCN(Cc2ccccn2)CC1`, 4.1%; with `COc1cc(N(C)CCCn2nc(C)cc2C)ncn1`, 14.3%.
Regarding `O=C(C1CCOC1)N1CCN(Cc2ccc3c(c2)CCO3)CC1` (centres undefined), the INHIBITION was 41.5%.
As for `Cc1sc(C(=O)NS(C)(=O)=O)cc1-c1ccc(F)cc1`, the INHIBITION is given as 32.7%.
As to `Cn1cc(N2CC[C@@H]3CN(Cc4ccncc4)C[C@H]3C2=O)cn1`, the INHIBITION was found to be 58.4%.
With `CCn1cc(S(=O)(=O)NC2(CN3CCOCC3)CCCCC2)c(C)n1` the figure was -10.5%; with `COCCO[C@H]1CCN(Cc2cccnc2)[C@H]1Cc1cccnc1`, -31%.
With `CC(C)CN1CCc2[nH]nc(C(=O)N3CCCC3)c2C1` the figure was 45.7%; with `CC(C)(NS(C)(=O)=O)c1nc(-c2ccc(F)cc2Cl)no1`, -9.76%.
Then `O=C(NCCc1nnc2n1CCC2)NCC1(c2ccccc2F)CC1`, with 33.8%; and `Cc1csc(NC(=O)NCCCN2CCC(C(N)=O)CC2)n1`, with -21.1%; and `CNCc1n[nH]c(=O)n1-c1ccccc1Oc1ccccc1`, with -107%.
Turning to `O=C(Cc1cccs1)Nc1cnn(C2CCOC2)c1` (centres undefined), the INHIBITION is on record as 5.91%.
On to `CC(Cn1cccn1)NCc1nc(-c2ccco2)no1` (centres undefined), for which the INHIBITION is listed as 12.7%.
On to `CC(O)CNc1ccc(C#N)cc1C(F)(F)F` (centres undefined), for which the INHIBITION was 50.8%.
Then `Cc1ccnc(C2(C)CCCN2S(=O)(=O)c2c(C)noc2C)n1` (centres undefined), with 0.705%; and `CC1=N[C@@]2(CC[C@@H]3CN(CC4CC4)C[C@@H]32)C(=O)N1CC(C)C`, with 74.2%; and `CCS(=O)(=O)N1CC[C@@H]2[C@H]1CCC(=O)N2CCOC`, with 24.9%.
With `O=C([C@H]1COC[C@H]2CN(C3CCOCC3)C[C@H]21)N1CCCO1` the figure was -1.83%.
With `CCc1cnc(CN(C(C)=O)C2CCN(Cc3nccn3C)C2)o1` (centres undefined) the figure was -6.865%; with `Cn1ccc2ccc(C(=O)N3CC[C@@]4(O)CCCC[C@H]4C3)cc21`, 18.3%.
For the molecule `COc1ccc(-n2ncc(C(C)NC3CCSCC3)c2C)cc1` (centres undefined), the INHIBITION is 53.8%.
Then `COCCN1C(=O)C2(CCC(C(=O)Nc3ccc(F)cc3)CC2)N=C1C` (centres undefined), with 20.1%.
With `O=C1CC[C@@H]2[C@@H](CCN2C(=O)c2ccsc2)N1CC1CC1` the figure was 47.8%; with `NC(=O)CSc1ccccc1NCc1nc(Cc2ccccc2)no1`, -75.4%; with `O=C(c1ccccc1)N1CC2(CCNC2)OCc2ccccc21` (centres undefined), -0.621%.
`O=C(NCCNc1cc(N2CCCC2)ncn1)c1cnccn1`: the INHIBITION was 19.2%.
For `CC(C)OCc1ccc(CNC(=O)NC2(CO)CCCC2)cc1`, the INHIBITION came to 46.1%.
`CCCNC(c1cccnc1)c1ccc(F)cc1F` (centres undefined): the INHIBITION is recorded as 12.9%.
